Compounds with a hit are over-represented: about 2.3% of the library has one in this group of screens.
CHO-K1 Ca antag – nonselective inhibitor or artifact in parental CHO-K1 cells; inhibition, % at 3 µM; 360,000 tested, 0.6% active; AID 602250; ATP-induced calcium, Fluo-8 fluorescence;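 active = inhibition above a per-plate cutoff, the plate's mean sample inhibition plus 3 SD, cut at about 24% in these data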;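 note: 0% = DMSO plus EC80 ATP and 100% = DMSO alone without ATP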
M1 ag parental – M1 agonist counterscreen hit in parental CHO-K1 cells; Fluo-8 calcium fluorescence; scaled to maximal ATP response, vehicle zero; activation, % at 3 µM; 360,000 tested, 0.48% active; in the data active = activation above about 15%;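 note: untransfected CHO-K1 host cells lacking M1 receptor as counterscreen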
CHRM1 agonist – activates human CHRM1 receptor | P11229 | CHO-K1 hM1, Fluo-8 calcium fluorescence, agonist mode; 0% DMSO, 100% acetylcholine EC100 | activation, % at 3 µM | 360,000 tested, 0.33% active;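 active = activation above the run's mean compound activation plus 3 SD, cut at about 16% in these data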;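 note: peak over basal fluorescence ratio within a 140 s kinetic read after compound addition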
Target sequence (P11229 whole entry, looked up): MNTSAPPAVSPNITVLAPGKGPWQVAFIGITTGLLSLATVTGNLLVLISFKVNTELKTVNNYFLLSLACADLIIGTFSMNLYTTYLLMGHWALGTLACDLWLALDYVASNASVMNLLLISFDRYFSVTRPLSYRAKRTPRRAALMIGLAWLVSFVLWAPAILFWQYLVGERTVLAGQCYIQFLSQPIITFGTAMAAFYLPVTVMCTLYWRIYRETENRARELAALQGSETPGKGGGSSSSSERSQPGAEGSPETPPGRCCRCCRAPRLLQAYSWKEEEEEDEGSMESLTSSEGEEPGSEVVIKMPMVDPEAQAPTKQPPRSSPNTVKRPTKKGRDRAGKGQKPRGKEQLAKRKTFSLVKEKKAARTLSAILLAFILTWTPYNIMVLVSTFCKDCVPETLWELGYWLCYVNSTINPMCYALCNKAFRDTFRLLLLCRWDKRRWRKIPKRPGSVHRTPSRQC
M1 PAM – potentiates human M1 receptor response to acetylcholine. P11229. CHO-K1 hM1, Fluo-8 calcium fluorescence, ACh EC20; 0% = ACh EC20, 100% = maximal ACh. activation, % at 3 µM. 360,000 tested, 0.088% active; in the data active = activation above about 19%, passing the limit was not always enough
M1 PAM parental – M1 PAM counterscreen hit in parental CHO-K1 cells; AID 602247; ATP EC20, Fluo-8 calcium fluorescence; 0% at ATP EC20, 100% at ATP max; 360,000 tested, 0.02% active; activation, % at 3 µM;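 active = activation above the run cutoff, the mean activation of all test compounds plus 3 SD, cut at about 40% in these data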;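 note: peak over basal fluorescence ratio in a 140 s read after ATP addition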
M1 antag – antagonists of human M1 muscarinic receptor. CHO-K1 hM1, Fluo-8 calcium fluorescence, ACh EC80 antagonist. inhibition, % at 3 µM. 360,000 tested, 1.3% active. AID 588852;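 active = percent inhibition above its own plate's cutoff, namely the mean of that plate's compound wells plus 3 SD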;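 note: peak over basal fluorescence ratio during 140 s after agonist addition; 0% = ACh EC80 plus DMSO and 100% = DMSO alone without agonist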
* hit, by the source's call; nt = no result given; ! = not confirmed by another sample.

SMILES	CHO-K1 Ca antag	M1 ag parental	CHRM1 agonist	M1 PAM	M1 PAM parental	M1 antag
CCc1ccccc1NC(=O)COc1ccc2c(c1)OCO2	-10.1	1.1	-3.7	4.1	8.3	3.0
Cc1ccc2nc(NC(=O)C3CCN(S(=O)(=O)c4cc([N+](=O)[O-])ccc4Cl)CC3)sc2c1	25.2*	4.6	-8.8	-16.9	13.2	28.2
CCn1c(C)nc2c(C)[n+](CC(=O)c3ccc(Br)cc3)ccc21	23.8*	-0.3	-9.2	-16.5	-16.6	21.6
CCCNC(=O)C1(C)CCN(C(=O)/C=C/c2ccccc2)C1 (stereo unspecified)	1.4	-0.1	-5.0	-8.5	-3.4	22.1
Cc1noc(C)c1COc1ccc(C(=O)OC(C)C(=O)Nc2ccc(S(=O)(=O)N3CCOCC3)cc2)cc1 (stereo unspecified)	10.1	17.5*	-6.2	-3.9	10.0	10.1
Cc1cn(CC(=O)NCc2nc3ccccc3[nH]2)c(=O)[nH]c1=O	-27.0	1.5	nt	nt	20.9	nt
Cc1cc(C(=O)CSc2nncs2)c(C)n1-c1c(C)n(C)n(-c2ccccc2)c1=O	-6.3	0.2	-12.5	-33.3	8.2	54.5*
CC(C)c1ccc(CN2CCC2(C)C(=O)Nc2cnc3ccccc3c2)cc1 (stereo unspecified)	7.6	0.2	-7.3	-6.9	-4.9	7.1
CSc1cccc(NC(=S)N(CCCN2CCCC2)Cc2cccn2Cc2ccc(Cl)cc2)c1	1.5	2.1	-3.3	-6.6	8.3	7.5
O=C(O)c1ccc(-n2c(=O)c3ccccc3c3ccccc3c2=O)cc1	30.6*	-0.2	-2.6	-11.9	-16.1	11.0
c1ccc(Oc2cc(-n3cncn3)ncn2)cc1	-10.9	1.6	-7.6	11.7	27.6	-12.7
COc1ccc(NC(=O)CN2c3cccc4cccc(c34)S2(=O)=O)cc1OC	0.7	7.8	2.7	-0.1	-6.0	-0.9
CC1CCC(C(C)C)C(OC(=O)Cn2c(-c3ccccc3)[n+](C)c3ccccc32)C1 (stereo unspecified)	11.6	5.8	-6.6	-16.9	13.8	42.6*!
CCOC(=O)C1=C(NC(=S)NC(=O)c2ccccc2)c2ccccc2CC1(C)CC (stereo unspecified)	-5.3	20.4*	-3.0	-4.0	21.9	20.3
O=S1(=O)N[C@@H](Cc2ccccc2)COc2cccc(N3CCN(Cc4ccccc4F)CC3)c21	2.9	6.0	nt	nt	1.1	nt
Cc1cccc(C)c1-n1nnnc1C(c1ccnc2ccccc12)N1CCCN(C(=O)OC(C)(C)C)CC1 (stereo unspecified)	-15.2	0.6	nt	nt	18.6	nt
C/C(=N/OC(=O)c1c(-c2c(Cl)cccc2Cl)noc1C)c1cnccn1	-11.6	2.7	-8.1	-27.6	-6.6	76.5*
O=C(Nc1ccc(F)cc1)NC1CCCCCCC1	-1.8	8.5	-0.2	-2.9	1.7	1.3
CCN(CC1CCCN(CCc2cccc(F)c2)C1)C(=O)c1ccoc1C (stereo unspecified)	-5.6	-0.6	-9.1	-10.8	13.8	9.2
COc1cccc(C(O)c2nc(-c3ccc(F)c(Cl)c3)cs2)c1 (stereo unspecified)	13.8	0.4	-1.8	7.2	-4.3	-6.8
COc1cc(CN2C[C@@H](CO)O[C@@H](n3cnc4c(NCC(C)C)ncnc43)C2)cc(OC)c1OC	-2.2	-0.1	-2.0	2.0	-2.8	-9.1
Cc1ccc(C)c(N2CCN(C(=O)CCNS(=O)(=O)c3ccc4c(c3)oc(=O)n4C)CC2)c1	-1.5	17.3*	1.0	-14.2	-14.2	13.7
CN(C)c1ccc(/C=C(\C#N)C(=O)c2ccccc2)cc1	37.9*	45.5*	124.7*	-35.0	-4.6	75.6*
Cc1nnc(SCC(=O)c2cc(C)n(-c3c(C)n(C)n(-c4ccccc4)c3=O)c2C)s1	-15.8	-0.7	-8.2	-2.1	4.0	-15.9
CCc1nc2c(OCC3COc4ccccc4O3)cccn2c1N(C)C(=O)c1cccs1 (stereo unspecified)	31.0*	-0.1	-8.8	0.8	-12.1	-14.8
SMILES	CHO-K1 Ca antag	M1 ag parental	CHRM1 agonist	M1 PAM	M1 PAM parental	M1 antag
CCOC(=O)C1CCCN(c2ncnc3c2oc2ccccc23)C1 (stereo unspecified)	23.9*	4.5	0.1	-10.5	-8.0	21.0
N#CC1(NC(=O)COc2cc(F)ccc2[N+](=O)[O-])CCCCC1	-4.3	1.5	-6.5	-10.7	-11.5	21.6
C[C@@H](NC(=O)Cn1cnc2c(NCc3ccccc3)ncnc21)c1cccc2ccccc12	2.2	1.6	47.7*	9.1	-3.6	-10.2
CSc1ccccc1C(=O)C1CCCN(C(=O)c2cccc(Cn3cccn3)c2)C1 (stereo unspecified)	-4.2	2.6	-1.7	1.9	-7.1	-5.2
CC(Nc1ncnc2ccccc12)c1ccccc1 (stereo unspecified)	24.4*	11.0	-1.6	-7.3	11.7	26.6*
COc1ccc(-c2cc(C(=O)N(C)Cc3ccccc3F)c3ccccc3n2)cc1OC	8.1	5.2	-2.4	-16.3	0.9	40.1*
OCCCNCc1ccc(N(c2ccccc2)c2ccccc2)cc1	3.1	4.6	-8.8	-31.1	-1.8	70.5*
Cn1nc(C(C)(C)C)cc1C(=O)N1CCCCC1c1cc(C(=O)Nc2ccc3c(c2)OCO3)no1 (stereo unspecified)	4.0	2.1	-3.7	6.0	5.4	-8.8
CCc1nc2ccc(C(=O)Nc3ccc4c(c3)OCC(=O)N4)cn2c1N(C)C(=O)C1CCCCC1	-4.1	-0.2	1.3	9.8	12.2	-12.9
C=CCn1c(C)c(C(C)=O)c(N2CCN(C(c3ccccc3)c3ccccc3)CC2)nc1=S	-9.4	3.5	-2.9	-15.2	11.0	35.3*
COc1ccccc1C(=O)NC(=O)CSc1ccc(C)c(C)c1	-5.2	-0.5	-2.8	-1.1	10.7	0.2
Cc1ccccc1COC(=O)CCCC1=NS(=O)(=O)c2ccccc2N1	-9.2	13.4	22.7*	-7.9	17.0	-2.7
CC(C)c1cc(CNC(=O)c2cc(COc3cncc(Cl)c3)on2)on1	10.5	15.5*	-2.3	6.8	-12.2	-3.7
CCN(CC)CCNC(=O)c1ccc(NC(=O)Cc2ccccc2F)cc1	2.6	0.1	-15.4	-9.3	4.3	4.3
CS(=O)(=O)c1ccc(C(=O)Nc2ccc(N3CCCC3)cc2)c(Cl)c1	-3.0	0.1	-11.9	7.9	0.4	0.3
CC1CCCN(CCCCOc2cccc(Br)c2)C1 (stereo unspecified)	6.5	0.6	-7.2	-24.5	9.1	33.1*
CCc1nc2c(OCC(=O)C(C)(C)C)cccn2c1N(C)C(=O)COc1ccccc1	0.7	-0.1	-5.9	6.1	8.5	-9.1
COc1ccccc1N(C)S(=O)(=O)c1ccc(C(=O)N(C)Cc2cccc(F)c2)cc1	-2.0	5.5	-2.7	-9.3	14.5	6.4

Screens deposited in PubChem BioAssay by The Scripps Research Institute Molecular Screening Center.
